Laboratory results taken from PubChem BioAssay AID2685 (National Center for Advancing Translational Sciences (NCATS), 2010).
Among all 320,000 compounds or so, about 2,100 (0.66%) were called active. About 53% were inconclusive and are not listed. The call rests on the fitted dose curve; in most records, active means well fitted inhibition curve with a large enough effect in the signal ratio, with a control signal flat (not every such curve was filed as active); inconclusive means small, poorly fitted or top-dose-only effect, or effect the other way, or a change in a side signal; inactive means flat fitted curve, though single readings scatter; the % refers to the signal ratio. What follows is part of a selection rich in actives, with near analogues and random picks from the rest.

Test: qHTS Assay for Lipid Storage Modulators in Drosophila S3 Cells;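 on cell number change: cells counted by Cell Tracker Red CMTPX staining in the red channel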
Details: BODIPY lipid droplet fluorescence, 18-24 h, cells fed with added oleic acid; cell number change: measured here: cell count max response; series mostly up to 46.1 µM
Method in brief: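 Drosophila S3 cells got compounds at several concentrations plus oleic acid (400 uM solution). Laser-scanning cytometry with 488 nm excitation read lipid droplets at 500-530 nm and cells at 575-640 nm. Percent activity was relative to 20 uM Triacsin C.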
Potency means the concentration at half of the fitted maximal effect.

| Compound | Potency | cell number change [%] |
| --- | --- | --- |
| O=C(NCc1ccccc1F)c1cccc(S(=O)(=O)N2CCCCCC2)c1 | inactive | 6.02 |
| CCOC(=O)C(C)(C)N(Cc1ccc(C)cc1)S(=O)(=O)c1ccc(Cl)c([N+](=O)[O-])c1 | inactive | -25.3 |
| O=S(=O)(c1ccc(Oc2ccccc2)cc1)N1CCOCC1 | inactive |  |
| CCOC(=O)C1CCN(C(=O)c2cc(COc3ccc(OC)c4ccccc34)on2)CC1 | inactive | 0.306 |
| CS(=O)(=O)c1cccc(C(=O)Nc2ccc(-c3nc4ccccc4[nH]3)cc2)c1 | inactive | 86.3 |
| S=C(NCc1ccccc1)NCc1cccc(Cl)c1 | inactive | 7.23 |
| CCOC(=O)COc1ccc2c(c1)c(C(C)=O)c(C)n2-c1ccc(OC)cc1 | inactive |  |
| COc1ccccc1NC(=O)c1ccc(-c2ccccc2[N+](=O)[O-])o1 | inactive |  |
| COc1ccc(OC)c(NC(=O)CSc2ncccc2C(=O)O)c1 | inactive |  |
| Cc1ccc(COc2cccc(/C=N/NC(=O)c3nnn(-c4nonc4N)c3C)c2)cc1 | 20.6 µM (active) | 50 |
| O=C(C1CCCN(Cc2ccc(Cl)cc2)C1)N1CCCCC1 (configuration not stated) | inactive | 22.8 |
| CC(=Nc1ccccc1O)c1sc2ccccc2c1O | 25.9 µM (active) | -13.3 |
| NC(=O)N/N=C(/CCCCCC/C(=N\NC(N)=O)c1ccccc1)c1ccccc1 | inactive | 2.15 |
| O=C(CN1CCCCC1)N1CCCc2ccccc21 | inactive | 7.83 |
| CC1=NOC(=O)/C1=C/c1ccc(N(C)C)cc1 | inactive | -16.6 |
| Cc1ccc(NS(=O)(=O)c2cc(C(=O)O)ccc2Cl)cc1 | 2.31 µM (active) | -3.53 |
| Cc1ccc(OCCCCNC2CCCCC2)c(C)c1 | inactive |  |
| COc1cc(C)nc(NCc2ccccc2)n1 | inactive |  |
| CN(c1ccc(C(=O)N2CCN(c3ccc(F)cc3)CC2)cc1)S(C)(=O)=O | inactive |  |
| COc1cc(C(=O)NCCN2C(=O)S/C(=C\c3ccc(F)cc3)C2=O)ccc1OCC(=O)N1CCOCC1 | inactive | 15.3 |
| CC1=C(C(=O)OCC2CCCO2)C(c2ccc(Cl)c(Cl)c2)NC(=O)N1 (configuration not stated) | inactive | 6.97 |
| Cc1oc(-c2ccccc2F)nc1CN1CCC(C(=O)NCc2cccnc2)CC1 | inactive | 15.7 |
| O=C(Cn1nc2ccccc2n1)N/N=C/c1ccc(F)cc1 | inactive | -8.94 |

| Compound | Potency | cell number change [%] |
| --- | --- | --- |
| COc1ccc(C2C(C(=O)NCc3cccnc3)c3ccccc3C(=O)N2C)cc1OC (configuration not stated) | 2.59 µM (active) | -17.1 |
| Cc1cc(OC(C)C(=O)NCC2CCC(C(=O)O)CC2)c2c(C)cc(=O)oc2c1 (configuration not stated) | inactive | -0.291 |
| CN(C)c1ccc(/C=N/NC(=O)c2ccc(CN3C(=O)c4cccc5cccc3c45)cc2)cc1 | inactive | 10.4 |
| O=C(N/N=C/c1cccc2ccccc12)c1cccc(F)c1 | 11.2 µM (active) | -0.111 |
| Cc1cccc(OCC(=O)O/N=C(\N)c2ccccn2)c1C | inactive | -6.52 |
| O=C(Cc1c(Sc2ccccc2)c2ccccc2n1Cc1ccccc1)NCCO | 13 µM (active) |  |
| O=C(COC(=O)Cc1ccc(Br)cc1)NC1CCCCCC1 | inactive | -16.9 |
| O=C(NCc1cccnc1)Nc1cccc([N+](=O)[O-])c1 | inactive | 6.23 |
| O=C(c1ccc(N2CCN(C(=O)c3ccccc3Br)CC2)cc1)c1cccc(F)c1 | inactive | -10.8 |
| O=C(CN1CCN(S(=O)(=O)N2CCOCC2)CC1)Nc1cc(Cl)cc(Cl)c1 | inactive | 10 |
| CCOC(=O)C1CCN(C(=O)Cn2cnc3sc(C)c(S(=O)(=O)N4CCC(C)CC4)c3c2=O)CC1 | 0.58 µM (active) | 14.4 |
| COc1ccc(N2C(=O)CC(N3CCN(c4cccc(Cl)c4)CC3)C2=O)cc1 (configuration not stated) | inactive | -1.05 |
| CN(C)c1ccc(/C=C2\C(=N)N3C(=NC2=O)Sc2cc(S(C)(=O)=O)ccc23)cc1 | 5.8 µM (active) | 29.8 |
| Cc1cc(C)c(Cc2c(C)nc3c(C(=O)NCc4ccco4)cnn3c2C)c(C)c1 | 6.51 µM (active) |  |
| Cc1cccc([C@@H]2[C@@H]3C(=O)N(Cc4ccccc4)C(=O)[C@@H]3[C@]3(C)C(=O)N(c4cccc(Cl)c4)C(=O)N23)c1 | inactive | -9.71 |
| O=C(NC1CC1)C1CCN(C(=O)c2ccccc2Cl)CC1 | inactive |  |
| O=C(CCN1C(=O)COc2ccccc21)N1CCN(c2ccccc2)CC1 | inactive | 0.131 |
| Cc1cnc(C(=O)OCC(=O)c2ccc(F)c(F)c2)cn1 | inactive | 6.94 |
| O=C(NCCc1ccc(Cl)cc1)c1ccc2c(c1)OCO2 | inactive |  |
| Cc1ccc(NC(=O)Nc2nc3ccc(S(C)(=O)=O)cc3s2)cc1 | inactive | 0.9 |
| COc1ccc(-c2cc(=O)oc3cc(OCc4nn[nH]n4)ccc23)cc1 | inactive | 14.9 |
| CCOC(=O)C1CCN(CC(=O)Nc2c(C(=O)OC)n(C)c3cccc(C)c23)CC1 | inactive | -3.82 |
| CCN1CCCC1CNC(=O)C(=O)NC (configuration not stated) | inactive | 1.27 |

| Compound | Potency | cell number change [%] |
| --- | --- | --- |
| CCN(Cc1ccncc1)C(=O)CSc1ccc2ccccc2c1 | inactive |  |
| Cc1cc(=O)n2nc(N3CCCC(C(=O)NCc4cccc(Br)c4)C3)sc2n1 (configuration not stated) | inactive |  |
| O=C(CN1C(=O)NC2(CCc3ccccc32)C1=O)c1ccc(Br)s1 (configuration not stated) | 4.11 µM (active) | 10.8 |
| O=C(Nc1ccc(C(=O)N2CCCCC2)cc1)Nc1cccc(Cl)c1 | 13 µM (active) |  |
| CC(C)c1nc2ccccc2n1CCC(=O)O | 16.4 µM (active) | -4.05 |
| CC(C)c1nnc(SCC(=O)N2CCOCC2)n1C | inactive | 3.98 |
| CCOc1ccc(OCC(=O)Nc2ccc(S(=O)(=O)Nc3cc(C)nc(C)n3)cc2)cc1 | inactive | -4.96 |
| COc1ccc(CCNC(=O)c2cc(-c3ccccc3O)n[nH]2)cc1OC | inactive | 4.36 |
| COc1cccc(/C(O)=C2/C(=O)C(=O)N(CCN(C)C)C2c2ccc(Br)cc2)c1 (configuration not stated) | 2.31 µM (active) | 3.06 |
| O=C(NC1CCCCC1)N(CCN1CCCC1)Cc1cc2cc3c(cc2[nH]c1=O)OCCO3 | inactive |  |
| CC(C)n1c(SCC(=O)N2CCN(C)CC2)nc2c1c(=O)n(C)c(=O)n2C | inactive | 1.32 |
| Cc1ccc(S(=O)(=O)NCCC(=O)NCCCSc2ccccc2)cc1 | 16.4 µM (active) | -14.6 |
| COc1ccc(NC(=O)C(OC(=O)c2ccc([N+](=O)[O-])o2)c2ccccc2)cc1Cl (configuration not stated) | inactive | 0.814 |
| Cc1ccc[n+](CC(=O)c2ccc(Br)cc2)c1 | 11.6 µM (active) | 14.7 |
| COc1ccc(NC(=O)Nc2ccc(C(=O)N3CCOCC3)cc2)cc1OC | inactive | -17.3 |
| Cc1ccccc1N(Cc1cc(=O)[nH]c2ccccc12)C(=O)CCl | inactive | 13.2 |
| Cc1nn(Cc2ccc(C(=O)n3cccn3)o2)c(C)c1Br | inactive | -2.33 |
| c1ccc(CCNc2nc3ccccc3n3nnnc23)cc1 | inactive | -15.6 |
| O=S(=O)(c1cccs1)N1CCN(S(=O)(=O)c2cccs2)CC1 | inactive | 5.37 |
| CCOC(=O)c1[nH]c2cc(OC)c(OC)cc2c1NC(=O)c1nonc1C | inactive | -8.79 |
| Cc1ccc(-c2nnc(N3CCCCC3)c3ccccc23)cc1 | inactive | -9.5 |
| c1ccc(CNc2ncnc3sccc23)cc1 | 16.4 µM (active) | -15.5 |
| Cc1cc(NC(=O)c2ocnc2C)no1 | inactive | -15.2 |

| Compound | Potency | cell number change [%] |
| --- | --- | --- |
| CCN(CC)S(=O)(=O)c1cc(C(=O)Nc2cccnc2Cl)ccc1Cl | inactive |  |
| COCCCNC(NC(=O)c1ccc(Cl)cc1)C(Cl)(Cl)Cl (configuration not stated) | inactive | 18.7 |
| O=C(Oc1ccc(=O)n(-c2ccccc2)n1)c1cccc(Cl)c1 | inactive | -1.38 |
| COC(=O)c1cc(-c2ccccc2)c2c(=O)n(C)c(=O)n(C)c2n1 | inactive | 0.987 |
| CCCCn1c(-c2ccc(OC)cc2)nc2c(=O)n(C)c(=O)[nH]c21 | inactive | 12.4 |
| O=C(c1ccccc1)N1CCN=C1SCc1ccc([N+](=O)[O-])cc1 | inactive | 12 |
| NC(=O)c1ccc(N=Nc2c(O)c3ccccc3[nH]c2=O)cc1 | inactive | 9.46 |
| COc1ccccc1C(=O)NCCn1cc(SCC(=O)NCC2CCCO2)c2ccccc21 (configuration not stated) | 18.4 µM (active) | -16.8 |
| CCCNC(=O)Cn1c(=O)/c(=C\c2ccc(-c3cccc([N+](=O)[O-])c3)o2)s/c1=C\C(=O)C(C)(C)C | inactive | 0.916 |
| COc1ccc(F)cc1S(=O)(=O)NC1CCCCCC1 | inactive |  |
| CCOc1ccc2c(c1)C(C)=CC(C)(C)N2S(=O)(=O)c1ccc(C)cc1 | inactive | -19.8 |
| COC(=O)Nc1ccc(Cn2cc(C(F)(F)F)ccc2=O)cc1 | inactive | 17.3 |
| O=C1/C(=C\c2ccsc2)N2CCC1CC2 | inactive | 5.98 |
| COc1ccc(N2CCN(C(=O)COC(=O)c3ccco3)CC2)cc1 | inactive | 6.24 |
| Cc1ccc(NC(=O)c2ccccc2OCc2c(C)noc2C)cc1S(=O)(=O)N(C)C | inactive | -11.7 |
| COC(=O)c1ccc2c(=O)n(CCCCCC(=O)NC(C)C)c(=O)[nH]c2c1 | inactive |  |
| CCc1cc2c(COC(=O)c3cc(S(=O)(=O)N4CCOCC4)ccc3F)cc(=O)oc2cc1O | 18.4 µM (active) | -14.4 |
| CNc1c(NS(=O)(=O)c2cc(OC)ccc2OC)c(=O)oc2ccccc12 | inactive | -19.8 |
| CN(C)CCCNCCCNC(=O)/C(=N\O)c1ccccn1 | inactive | 11.1 |
| COc1ccc(S(=O)(=O)N2CCCC2)c2ccccc12 | inactive | 12.2 |
| Cc1ccc2nc(SCC(=O)Nc3ccc(Br)cc3)nc(=O)n2c1 | inactive | -15.9 |
